# Source: the supplement of paper PMC12067093, “Discovery and optimisation of a covalent ligand for TRIM25 and its application to targeted protein ubiquitination” (Chemical Science, 2025)
# The full data set covers some 21,000 targets. This sample favours those with the largest changes.
# Experiments:
# [1] = target: SARS_P49591_431_VEFVHMLNATMCATTR (UniProt P49591); assay: probe-labelled cysteine peptide fold change vs DMSO (competition) (log2 fold change); higher = less target engagement (more negative = stronger competition); conditions: THP-1, incubation time: 4 h
# Sequence of UniProt P49591 (P49591 whole entry, looked up): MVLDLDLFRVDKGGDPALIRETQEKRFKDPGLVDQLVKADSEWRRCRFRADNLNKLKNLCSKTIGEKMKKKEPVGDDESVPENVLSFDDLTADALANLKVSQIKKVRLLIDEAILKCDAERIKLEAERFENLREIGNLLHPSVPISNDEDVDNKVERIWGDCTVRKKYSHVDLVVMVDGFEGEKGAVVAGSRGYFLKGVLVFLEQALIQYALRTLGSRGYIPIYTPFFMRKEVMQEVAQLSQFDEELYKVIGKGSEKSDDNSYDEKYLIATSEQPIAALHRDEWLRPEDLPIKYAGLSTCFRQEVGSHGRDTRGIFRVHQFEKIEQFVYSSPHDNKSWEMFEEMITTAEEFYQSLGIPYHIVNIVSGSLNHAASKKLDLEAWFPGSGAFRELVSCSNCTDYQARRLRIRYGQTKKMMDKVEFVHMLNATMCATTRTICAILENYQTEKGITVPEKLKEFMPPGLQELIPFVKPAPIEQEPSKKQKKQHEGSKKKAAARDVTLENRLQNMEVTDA
# [2] = target: SLFN11_Q7Z7L1_842_VVQLSDACDMLGDHIVLDSVRR (UniProt Q7Z7L1); assay: as above; conditions: THP-1, incubation time: 4 h
# Sequence of UniProt Q7Z7L1 (Q7Z7L1 whole entry, looked up): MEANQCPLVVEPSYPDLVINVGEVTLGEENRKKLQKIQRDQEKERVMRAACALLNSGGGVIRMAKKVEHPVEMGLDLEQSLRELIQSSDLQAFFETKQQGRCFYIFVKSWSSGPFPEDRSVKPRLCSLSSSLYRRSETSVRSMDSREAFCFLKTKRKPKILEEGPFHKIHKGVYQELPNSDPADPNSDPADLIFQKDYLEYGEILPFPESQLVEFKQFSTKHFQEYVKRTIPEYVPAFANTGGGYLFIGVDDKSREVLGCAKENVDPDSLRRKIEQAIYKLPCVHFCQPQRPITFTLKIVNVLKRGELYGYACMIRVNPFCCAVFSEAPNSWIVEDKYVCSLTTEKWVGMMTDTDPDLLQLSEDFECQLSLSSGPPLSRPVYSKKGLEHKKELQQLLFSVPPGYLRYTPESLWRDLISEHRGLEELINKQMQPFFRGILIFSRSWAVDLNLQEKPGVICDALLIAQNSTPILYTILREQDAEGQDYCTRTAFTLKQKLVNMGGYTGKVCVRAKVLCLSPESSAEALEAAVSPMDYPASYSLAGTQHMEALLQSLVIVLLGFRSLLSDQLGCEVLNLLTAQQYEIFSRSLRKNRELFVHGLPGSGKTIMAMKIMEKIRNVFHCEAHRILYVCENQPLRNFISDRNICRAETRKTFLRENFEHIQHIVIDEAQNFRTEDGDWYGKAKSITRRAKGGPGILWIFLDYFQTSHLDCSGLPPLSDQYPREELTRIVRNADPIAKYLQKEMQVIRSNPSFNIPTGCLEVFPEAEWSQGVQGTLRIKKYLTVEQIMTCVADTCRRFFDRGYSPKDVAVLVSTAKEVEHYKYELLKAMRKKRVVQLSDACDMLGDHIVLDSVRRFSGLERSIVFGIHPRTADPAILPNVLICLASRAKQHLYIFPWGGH
# 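Note: competitive chemoproteomic profiling in live THP-1 cells with an iodoacetamide desthiobiotin (IA-DTB) probe, comparing probe-labelled peptide intensities in compound-treated cells against DMSO-treated controls.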
compound,measurement,setting,value
CC1Cc2ccccc2N1C(=O)C1CCCN(C(=O)CCl)C1 (mixture of isomers) [TRIM25 ligand 11 (diastereomer mixture)],probe-labelled cysteine peptide fold change,[1]; 10 µM,0.102
same,probe-labelled cysteine peptide fold change,[1]; 50 µM,0.113
same,probe-labelled cysteine peptide fold change,[2]; 10 µM,0.174
same,probe-labelled cysteine peptide fold change,[2]; 50 µM,0.0323
